Laboratory results published in the supplement of paper PMC12636033.
± gives the standard deviation of the averaged measurements. In all, about 33,000 sequences were measured (“E-score (rank enrichment, -0.5 to 0.5)”: median about -0.0028, highest 2% from about 0.23 on). What follows is part of a selection rich in the highest values, with near analogues and random picks from the rest.

What follows are sequences tested on 2Sb-muMax20 (muMax20 with two 1,3-bis(methyl)benzene Cys staples, A13C/A17C and Q88C/A92C, C-terminal Lys) (assay: PBM 8-mer E-score (E-score (rank enrichment, -0.5 to 0.5)); higher = stronger preferential binding).
Method: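 Protein binding microarray (universal PBM chip covering all 10-mers in fixed probe flanks) with chemically synthesized human Max(13-93) bHLH-LZ analogs (not full-length Max) bearing noncanonical residues (hArg, Tha, Aib, Nle at 65) and aromatic Cys staples. Read-out per 8-mer (and its reverse complement): E-score (rank-based enrichment, -0.5 to 0.5) and Z-score of median probe intensity.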

Row | Sequence | PBM 8-mer E-score
1 | TAGTTGAA | 0.23 ± 0.012
2 | CCGAGAGG | -0.225 ± 0.049
3 | CTGTATGC | 0.0233 ± 0.062
4 | GGAATGTA | 0.0875 ± 0.012
5 | ATCAATTG | 0.257 ± 0.0066
6 | AACAAGCT | 0.0609 ± 0.024
7 | ATACGTAC | 0.16 ± 0.0041
8 | ACGCTGCC | -0.0685 ± 0.038
9 | ACCCACGT | 0.35 ± 0.025
10 | AACGCGGA | -0.0532 ± 0.04
11 | ATTAGTTA | 0.233 ± 0.039
12 | CTGGCGCA | -0.166 ± 0.074
13 | GTCGTTAA | -0.133 ± 0.028
14 | AGACCCCA | 0.283 ± 0.011
15 | AGGGAAAT | 0.264 ± 0.019
16 | GGGAATAA | 0.273 ± 0.024
17 | CAGGAGAA | 0.107 ± 0.037
18 | TACCTATA | 0.116 ± 0.032
19 | TCGCCCAA | -0.0719 ± 0.021
20 | CCATGCGA | 0.0911 ± 0.01
21 | CACCCCTA | 0.228 ± 0.018
22 | AATCCCAA | 0.158 ± 0.025
23 | AACGTTAC | 0.0258 ± 0.019
24 | GAAAGGAA | 0.00148 ± 0.06
25 | CATCCATG | -0.0304 ± 0.072

Row | Sequence | PBM 8-mer E-score
26 | CCATCGAG | -0.0349 ± 0.043
27 | CTCATTAA | 0.154 ± 0.064
28 | TGGGGAAA | 0.314 ± 0.049
29 | CTGAGTCA | -0.163 ± 0.1
30 | AAACCCTC | 0.0564 ± 0.037
31 | ATACATTC | 0.32 ± 0.023
32 | GACCAGCA | 0.0345 ± 0.019
33 | ACATGTCG | 0.166 ± 0.058
34 | TATATACA | 0.173 ± 0.0038
35 | AAACAAAT | 0.262 ± 0.056
36 | TAGACCCA | 0.243 ± 0.021
37 | ACTAATAT | 0.0629 ± 0.074
38 | ACCTATTC | -0.025 ± 0.024
39 | AATGCTAT | 0.0731 ± 0.033
40 | AGGGTGGG | 0.266 ± 0.032
41 | ATAATTGA | 0.258 ± 0.029
42 | ACGAGGGG | 0.0607 ± 0.017
43 | CGCAGACG | -0.0875 ± 0.1
44 | CTCCGTCC | -0.114 ± 0.018
45 | AACCCAAA | 0.0368 ± 0.14
46 | AGACAAAA | -0.00983 ± 0.042
47 | GTCAATTA | -0.0609 ± 0.042
48 | ACTGTTCT | 0.114 ± 0.014
49 | CTGATTAA | 0.0112 ± 0.038
50 | CGACGATA | -0.0378 ± 0.027

Row | Sequence | PBM 8-mer E-score
51 | CACGTGAA | 0.369 ± 0.02
52 | GATTACCC | 0.093 ± 0.041
53 | ATCAGCCC | 0.231 ± 0.03
54 | CAAAACTA | 0.062 ± 0.059
55 | GCCCCGCA | 0.0269 ± 0.056
56 | CTAAAGCA | 0.097 ± 0.0042
57 | CCTGGTTA | -0.0217 ± 0.078
58 | GCACCCCA | 0.24 ± 0.031
59 | CCATACAA | 0.115 ± 0.024
60 | CGAATGCC | -0.00354 ± 0.078
61 | GGGTCTTA | 0.104 ± 0.061
62 | AATTAATG | 0.239 ± 0.033
63 | AATAATAC | 0.0444 ± 0.028
64 | ACTATACG | 0.156 ± 0.033
65 | AATTATTG | 0.262 ± 0.017
66 | CAGCACGC | -0.176 ± 0.048
67 | CGGTAAGA | 0.00167 ± 0.075
68 | ACGGAGAA | 0.18 ± 0.029
69 | CGTGGAGA | 0.0751 ± 0.065
70 | AGTTCGTA | -0.119 ± 0.064
71 | ATGGGGTA | 0.249 ± 0.034
72 | AAGCGCTA | -0.041 ± 0.0066
73 | CATAAATA | 0.293 ± 0.029
74 | AATGCCAT | 0.0622 ± 0.045
75 | ACGCGAAG | -0.0725 ± 0.09

Row | Sequence | PBM 8-mer E-score
76 | CCGATCAG | -0.247 ± 0.028
77 | ACCCAAGG | 0.0572 ± 0.07
78 | ACATGTGG | 0.246 ± 0.04
79 | CATCGGAC | -0.165 ± 0.033
80 | AAAGTTTC | -0.0128 ± 0.036
81 | ATAATTTG | 0.132 ± 0.036
82 | CATGTTTA | 0.239 ± 0.024
83 | AGGAGGGA | -0.0776 ± 0.0034
84 | AGGCCACT | 0.129 ± 0.0082
85 | ATATAATA | 0.274 ± 0.044
86 | GAAATCCA | -0.0749 ± 0.093
87 | GCAGCCAA | -0.0475 ± 0.046
88 | AATCAAAC | 0.16 ± 0.021
89 | ACTGTTAG | -0.0514 ± 0.065
90 | ACCGGCTA | -0.152 ± 0.016
91 | CATATATA | 0.194 ± 0.0063
92 | AATCAACA | 0.308 ± 0.015
93 | AAGCACAC | 0.0724 ± 0.00084
94 | GACATTAA | 0.0446 ± 0.036
95 | GGAGGGAC | -0.162 ± 0.097
96 | GCGTATGA | 0.0375 ± 0.06
97 | CAAACGGA | -0.0945 ± 0.0024
98 | GGGCCGGA | -0.178 ± 0.071
99 | AATTGGTG | 0.142 ± 0.023
100 | TCCGGGAA | -0.184 ± 0.07

Row | Sequence | PBM 8-mer E-score
101 | CAGCTCCG | -0.19 ± 0.065
102 | AAACGTTT | 0.171 ± 0.011
103 | CACGTGCG | 0.39 ± 0.022
104 | ACATTGAT | 0.105 ± 0.0059
105 | AGTTTCAC | 0.045 ± 0.0036
106 | GGCTTCAC | -0.204 ± 0.1
107 | AAATATAT | 0.313 ± 0.02
108 | CTACAAGC | -0.00747 ± 0.0035
109 | CCTCAGCC | -0.0948 ± 0.096
110 | ATTTTATG | 0.0605 ± 0.031
111 | CCACTCAA | 0.199 ± 0.032
112 | CGACGGAA | -0.109 ± 0.041
113 | CCAACACC | -0.11 ± 0.046
114 | AACCGTAT | -0.0505 ± 0.036
115 | AATTAAAC | 0.19 ± 0.065
116 | ATGTAGAA | 0.245 ± 0.016
117 | CTCCCCAG | 0.162 ± 0.085
118 | ATTTTAAA | 0.126 ± 0.03
119 | GACATCTA | -0.1 ± 0.066
120 | CGGAATGA | -0.065 ± 0.018
121 | AGGGTCCC | -0.337 ± 0.0037
122 | ACCCCCAA | -0.148 ± 0.053
123 | ACCCATTA | 0.161 ± 0.015
124 | ATCACAAA | 0.187 ± 0.032
125 | TACGTACA | 0.198 ± 0.0031

Row | Sequence | PBM 8-mer E-score
126 | AGTACGTC | 0.257 ± 0.02
127 | ATGAGGGA | 0.191 ± 0.062
128 | TAAAACAA | -0.00029 ± 0.077
129 | AGAAATAG | 0.232 ± 0.034
130 | AATATTTA | 0.201 ± 0.0076
131 | ATGTTAAC | 0.306 ± 0.013
132 | ATGTATTA | 0.216 ± 0.018
133 | ACGAGCAA | 0.00429 ± 0.043
134 | AACCCTTC | 0.11 ± 0.054
135 | AAACCGTT | -0.108 ± 0.016
136 | GCCATCAC | -0.154 ± 0.0083
137 | GGATCTTA | -0.014 ± 0.071
138 | ATCAGCTA | 0.00813 ± 0.027
139 | ACATACAG | 0.188 ± 0.014
140 | ACATGTAC | 0.309 ± 0.014
141 | CCTCACTA | 0.127 ± 0.035
142 | CTGTAATA | 0.0526 ± 0.019
143 | AACGAGAT | -0.0543 ± 0.025
144 | ACTTAGAA | -0.02 ± 0.04
145 | ATCTACTG | -0.00445 ± 0.014
146 | CAACCCAA | -0.0401 ± 0.029
147 | ACCCCAGG | -0.107 ± 0.067
148 | AGCCACAC | 0.111 ± 0.045
149 | CCCTCCCA | 0.325 ± 0.076
150 | CCTCCCCC | -0.17 ± 0.14

Row | Sequence | PBM 8-mer E-score
151 | GCCAATTA | 0.127 ± 0.041
152 | GTCCCCAA | 0.0368 ± 0.035
153 | CTACGCGC | -0.0145 ± 0.047
154 | ATAAACGC | -0.0771 ± 0.058
155 | TGTATACA | 0.259 ± 0.05
156 | CATTAGCC | -0.0287 ± 0.08
157 | CCGCCCCC | -0.265 ± 0.034
158 | CGTTTCTC | -0.0396 ± 0.11
159 | TAAGTGCA | 0.243 ± 0.008
160 | GTGCGCAC | 0.157 ± 0.1
161 | CAATTATA | 0.115 ± 0.045
162 | ATGAGGGG | 0.267 ± 0.0094
163 | GCATAACC | 0.0156 ± 0.029
164 | ACCCGCCT | 0.0215 ± 0.042
165 | ACAATAAC | 0.18 ± 0.04
166 | AGTGTGCA | 0.127 ± 0.052
167 | ACGATAGC | 0.0621 ± 0.019
168 | GATGAAAC | 0.0586 ± 0.022
169 | CTTAACAC | 0.173 ± 0.015
170 | GAAAGACC | -0.0392 ± 0.039
171 | GGTGGGCA | 0.262 ± 0.0056
172 | AACAAACC | 0.0286 ± 0.068
